According to PubChem BioAssay (NCATS):
Records with an inconclusive call do not appear. Where a call stands in place of a potency, no number is given. Activity calls are given as the source filed them. The call rests on the fitted dose curve; in most records, active means well fitted inhibition curve with a large enough effect; inconclusive means small, poorly fitted or top-dose-only effect; inactive means flat fitted curve, though single readings scatter.
Potency means the concentration at half of the fitted maximal effect.

What follows are compounds tested on CP262 (assay: qHTS profiling for inhibitors of Plasmodium falciparum proliferation (AID 504749; further: nearly all actives have a fitted effect of over 60% in size)). Conditions: P. falciparum in erythrocytes, SYBR Green DNA, 72 h; series mostly up to 28.7 µM.
Method in brief: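 Fluorescence of SYBR Green-bound parasite DNA, read at 485/535 nm, served as the growth measure. Infected erythrocytes were cultured with compound 72 h; artemisinin (0.29 uM) and DMSO wells defined the normalization range.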
`O=C1[C@H]2CCCC[C@H]2C(=O)N1CCCCN1CCN(c2nsc3ccccc23)CC1` was tested, and the Potency was “inactive”.
With `C[C@@H]1C[C@H]2[C@@H]3CCC4=CC(=O)C=C[C@]4(C)[C@@]3(F)[C@@H](O)C[C@]2(C)[C@H]1C(=O)CO` the Potency was “inactive”.
With `O=C1OCCN1/N=C/c1ccc([N+](=O)[O-])o1` the Potency was “inactive”.
`CC(=O)OCC(=O)[C@@]1(OC(C)=O)[C@@H](C)C[C@H]2[C@@H]3C[C@H](F)C4=CC(=O)C=C[C@]4(C)[C@@]3(F)[C@@H](O)C[C@@]21C` was tested, and the Potency was “inactive”.
For `CCCOC(C(=O)OC1CCN(C)CC1)(c1ccccc1)c1ccccc1`, the Potency was “inactive”.
With `O=c1c(-c2ccccc2)c1-c1ccccc1` the Potency was “inactive”.
`CN(C(=O)CN(CCO)CC(=O)N(C)C(C)(C)Cc1ccccc1)C(C)(C)Cc1ccccc1` was tested, and the Potency was “inactive”.
With `CCN(CCCc1ccccc1)CCCc1ccccc1` the Potency was “inactive”.
For `CCOc1ccc(Cc2nccc3cc(OCC)c(OCC)cc23)cc1OCC`, the Potency was “inactive”.
For `CCCCN1CCCC1C(=O)Nc1c(C)cc(C)cc1C` (stereo unspecified), the Potency was “inactive”.
`CCCCCCCCCCOCC(O)CN` (stereo unspecified) was tested, and the Potency was “inactive”.
For `CN1CCN(C(c2ccccc2)c2ccccc2)CC1`, the Potency was “inactive”.
With `CCN1CCC[C@H]1CNC(=O)c1c(OC)ccc(Br)c1OC` the Potency was “inactive”.
In the case of `CCN(CC)CCNC(=O)COc1ccc(Cl)cc1`, the Potency is reported as “inactive”.
`COC(=O)[C@H]1[C@H]2C[C@H]3c4[nH]c5ccccc5c4CCN3C[C@H]2CC[C@@H]1O` was tested, and the Potency was “inactive”.
With `CCN1CCN(c2cc3c(cc2F)c(=O)c(C(=O)O)cn3C2CC2)CC1` the Potency was “inactive”.
For `CC(Cc1cccc(C(F)(F)F)c1)NCCOC(=O)c1ccccc1` (stereo unspecified), the Potency was “inactive”.
`CN(C)CC/C=C1\c2ccccc2Sc2ccc(Cl)cc21` was tested, and the Potency was “inactive”.
`CC(=O)c1ccc2c(c1)N(CCCN1CCC(CCO)CC1)c1ccccc1S2` was tested, and the Potency was “inactive”.
With `O=C(CCCN1CCC(O)(c2ccc(Br)cc2)CC1)c1ccc(F)cc1` the Potency was “inactive”.
With `CC(C)N=C(N)/N=C(\N)Nc1ccc(Cl)cc1` the Potency was 2280 nM (active).
`O=C(Nc1ccc(Oc2ccc(Cl)cc2)c(Cl)c1)c1cc(I)cc(I)c1O` was tested, and the Potency was “inactive”.
With `CCOC(=O)/C=C(C)/C=C/C=C(C)/C=C/c1c(C)cc(OC)c(C)c1C` the Potency was “inactive”.
With `NC(CS)C(=O)O` (stereo unspecified) the Potency was “inactive”.
For `CO/N=C1\CN(c2nc3c(cc2F)c(=O)c(C(=O)O)cn3C2CC2)CC1CN` (stereo unspecified), the Potency was “inactive”.
In the case of `CCN(CC)C(=O)/C(C#N)=C/c1cc(O)c(O)c([N+](=O)[O-])c1`, the Potency is reported as “inactive”.
